This is a sample that favours compounds with a hit; in the whole collection about 4.5% have one here.
CSC inhib: cancer stem cell viability inhibitors, primary screen, luminescence; cancer stem cell-like cells viability; inhibition, % at 7.5 µM; actives 1.1% (n = 300,000); AID 2717, 2010; in the data active means inhibition above about 75%; tested in HMLE shEcad cells
Gli-Sufu block: Gli-Sufu pathway antagonists, primary screen, luciferase luminescence, Sufu-KO-LIGHT cells, uHTS; Sufu-KO-LIGHT fibroblasts, Gli luciferase reporter luminescence; inhibition, % at 5 µM; actives 0.74% (n = 340,000);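 active means inhibition above about 55%, limit read from the data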
Jurkat NFkB inh: inhibitors of induced NF-kB luciferase reporter, primary screen, TCR NF-kB activation inhibitor project, cell-based, luminescence, uHTS; inhibition, % at 4 µM; actives 0.53% (n = 330,000); Jurkat, PMA/ionomycin-induced NF-kB luciferase reporter; in the data active means inhibition above about 50%
aSyn UTR inh: MLPCN primary screen, SNCA 5' untranslated region | inhibition, % (tested at 7.5 µM) | actives 0.82% (n = 300,000) | AID 1813, 2009 | alpha-synuclein 5'UTR reporter, inhibitor activity; in the data active means inhibition above about 60%;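 further: H4 neuroglioblastoma cells stably carrying SNCA 5'UTR luciferase fusion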
697 NFkB inh: inhibitors of PMA/ionomycin-induced NF-kB reporter, 697 cells, primary screen, B-cell NF-kB inhibitor project, cell-based, luminescence, uHTS | 697 B-cell NF-kB luciferase reporter, 16 h | inhibition, % at 4 µM | actives 0.33% (n = 330,000) | AID 435022, 2010; in the data active means inhibition above about 35%
Mdm2-MdmX inh: inhibitors of human Mdm2-MdmX association, primary screen, cell-based, luminescence, split luciferase, SaOS-2, uHTS; Protein Mdm4 (Homo sapiens) + E3 ubiquitin-protein ligase Mdm2 (Homo sapiens), …; AID 485346, 2010; SaOS-2 split-luciferase Mdm2/MdmX complementation; inhibition, % at 8 µM; actives 3% (n = 330,000);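 active means inhibition of at least 50% at 8 µM in the primary screen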
697 NFkB conf: PMA/ionomycin-induced NF-kB reporter inhibitors, 697 retest, confirmation, B-cell NF-kB inhibitor project, cell-based, luminescence, single concentration; shares compounds with 697 NFkB inh; 697 B-cell NF-kB luciferase, 16 h; inhibition, % at 4 µM; actives 35% (n = 2,000); AID 449746, 2010; in the data active means inhibition mostly above about 28%, no sharp cut-off; inactive means mostly below about 22%
A number is an active result; i = inactive; nt = not tested or not shown.

SMILES	CSC inhib	Gli-Sufu block	Jurkat NFkB inh	aSyn UTR inh	697 NFkB inh	Mdm2-MdmX inh	697 NFkB conf
CC(C)C(c1nnnn1Cc1ccccc1)N(Cc1ccco1)Cc1cccs1 (stereo not drawn)	i	i	i	i	35	i	28
COC(=O)CSc1nnc(-c2sc3ccccc3c2Cl)o1	i	i	i	i	40	i	43
COc1ccc2cc3cc(C(=O)Nc4cc(OC)c(OC)c(OC)c4)oc3nc2c1	i	i	i	i	37	i	i
COc1ccc(NS(=O)(=O)c2cc(NC(=O)c3cc(=O)c4ccccc4o3)ccc2OC)cc1	i	i	i	i	38	i	33
O=C1N[C@@H](Cc2cn(S(=O)(=O)c3ccccc3)c3ccccc23)C(=O)N[C@H]1Cc1ccccc1	i	i	i	i	38	i	i

Screening data from PubChem.
